Results: PubChem BioAssay (NCATS)
Results filed as inconclusive are left out. Where a call stands in place of a potency, no number is given. Active and inactive are the calls of the source. The call rests on the fitted dose curve.

assay: Cytotoxicity counterscreen for inhibitors of SARS-CoV-2 cell entry (AID 1645845); details: cell viability (SARS-CoV-2 entry assay cells); series mostly up to 57.1 µM; further: nearly all actives have a fitted effect of over 50% in size
How it was run: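 48 h compound treatment (after 1 h preincubation), HEK293-ACE2 cells, 37 C/5% CO2; ATP luminescence endpoint; normalized to cell wells and media blanks.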

| SMILES | Potency |
| --- | --- |
| COCc1c(C(C)C)nc(C(C)C)c(/C=C/[C@@H](O)C[C@@H](O)CC(=O)O)c1-c1ccc(F)cc1 | inactive |
| CCCCNc1ccc(C(=O)OCCN(CC)CC)cc1 | inactive |
| C=Cc1c(C)c2cc3[nH]c(cc4nc(cc5nc(cc1[nH]2)C(C)=C5CCC(=O)O)C(CCC(=O)O)=C4C)c(C)c3C=C | inactive |
| Cc1ccc(/C(=C\CN2CCCC2)c2ccccn2)cc1 | inactive |
| C=C1C(=C/C=C2\CCC[C@]3(C)[C@@H]([C@H](C)/C=C/[C@@H](O)C4CC4)CC[C@@H]23)C[C@@H](O)C[C@@H]1O | inactive |
| CCc1ccc(C(=O)C(C)CN2CCCCC2)cc1 (centres undefined) | inactive |
| O=C(CCCCC(=O)Nc1c(I)cc(I)c(C(=O)O)c1I)Nc1c(I)cc(I)c(C(=O)O)c1I | inactive |
| N=C(N)c1ccc2cc(OC(=O)c3ccc(N=C(N)N)cc3)ccc2c1 | inactive |
| CC[C@H](c1ccc(O)cc1)[C@@H](CC)c1ccc(O)cc1 | inactive |
| CCN(CC)CC(=O)Nc1c(C)cccc1C(=O)OC | inactive |
| O=C(Nc1ccc(S(=O)(=O)N2CCOCC2)cc1)c1cc(Cl)ccc1NS(=O)(=O)c1ccc(Cl)s1 | inactive |
| CCN(CC)CCOc1ccccc1C(=O)CCc1ccccc1 | inactive |
| CN1CCN(C2=Nc3ccccc3Sc3ccc(Cl)cc32)CC1 | inactive |
| C[C@@H]1CCN(C(=O)[C@H](CCCN=C(N)N)NS(=O)(=O)c2cccc3c2NC[C@H](C)C3)[C@@H](C(=O)O)C1 | inactive |
| CCOC(=O)Cn1cccc1-c1nc(-c2ccc(OC)cc2)c(-c2ccc(OC)cc2)s1 | inactive |
| CCN(CC)CCOC(=O)C(Cc1cccc2ccccc12)CC1CCCO1 (centres undefined) | inactive |
| CCCS(=O)c1ccc2nc(NC(=O)OC)[nH]c2c1 (centres undefined) | inactive |
| N[C@H](C(=O)O)[C@@H](O)c1ccc(O)c(O)c1 | inactive |
| C=CCOc1ccccc1OCC(O)CNC(C)C (centres undefined) | inactive |
| CCCc1cc(C(N)=S)ccn1 | inactive |

| SMILES | Potency |
| --- | --- |
| CN(C)CCN(Cc1ccccc1)c1ccccn1 | inactive |
| Oc1ccc(CCNCCCCCCNCCc2ccccc2)cc1O | inactive |
| CCCCN(CCCC)CCC(O)c1cc2c(Cl)cc(Cl)cc2c2cc(C(F)(F)F)ccc12 (centres undefined) | inactive |
| CC1(C)CCC(C)(C)c2cc(NC(=O)c3ccc(C(=O)O)cc3)ccc21 | inactive |
| CO[C@@H]1[C@@H](O[C@@H]2O[C@H](C)[C@@H](O[C@H]3C[C@@](C)(O)[C@@H](O)[C@H](C)O3)[C@H](N(C)C)[C@H]2O)[C@@H](CC=O)C[C@@H](C)[C@@H](O[C@@H]2CC[C@H](N(C)C)[C@@H](C)O2)/C=C/C=C/C[C@@H](C)OC(=O)C[C@H]1OC(C)=O | inactive |
| OC(CCN1CCCCC1)(c1ccccc1)c1ccccc1 | inactive |
| Oc1ccc(O)cc1 | inactive |
| CCCCN1CCCC[C@H]1C(=O)Nc1c(C)cccc1C | inactive |
| Nc1c2c(nc3ccccc13)CCCC2 | inactive |
| CN1[C@@H]2CC[C@H]1CC(OC(=O)c1c[nH]c3ccccc13)C2 (some centres undefined) | inactive |
| OC(CCN1CCCCC1)(c1ccccc1)C1CC2C=CC1C2 (centres undefined) | inactive |
| Cc1ccc(C(=O)Oc2ccc(C(O)CNC(C)(C)C)cc2OC(=O)c2ccc(C)cc2)cc1 (centres undefined) | inactive |
| CCOCC(O)COc1ccc(NC(=O)CC[S+](C)C)cc1 (centres undefined) | inactive |
| CCCCOc1cc(C(=O)OCCN(CC)CC)ccc1N | inactive |
| Cc1cc(C(C)(C)C)cc(C)c1CC1=NCCN1 | inactive |
| CC1CCCCN1CCCOC(=O)c1ccc(OC2CCCCC2)cc1 (centres undefined) | inactive |
| CCOC(=O)[C@H](CCc1ccccc1)N[C@@H](C)C(=O)N(CC(=O)O)C1Cc2ccccc2C1 | inactive |
| CC(C)C[C@@H]1[C@H](c2ccccc2)OC(=O)N1CCCN1CCCCCC1 | inactive |
| Clc1ccc(Cn2c(CN3CCCC3)nc3ccccc32)cc1 | inactive |
